MITF primary: MITF inhibitors, primary screen, biochemical, AlphaScreen, human | AlphaScreen MITF homodimerization, bead proximity signal | inhibition, % at 2.6 µM | 0.91% of 650,000 active | AID 1259374, 2018; in the data active = inhibition above about 50%
GPR151 ag: activators of human GPR151, primary screen, cell-based, PathHunter beta-arrestin, luminescence; PathHunter beta-arrestin GPR151 cells; activation, % at 11.2 µM; 1% of 650,000 active; in the data active = activation above about 4.9%
TEAD-YAP inh: TEAD-YAP interaction inhibition, primary screen, TEAD-YAP interaction inhibitor project, luminescence, HEK-TIYL cells; TEAD-Gal4/YAP UAS-luciferase luminescence; inhibition, % at 9.12 µM; 1.4% of 640,000 active; AID 1259422, 2018; in the data active = inhibition above about 32%
FBW7 act: FBW7 E3 ligase activators, primary screen, biochemical, AlphaScreen, human | F-box/WD repeat-containing protein 7 (Homo sapiens), Q969H0 | AlphaScreen FBW7–phospho-cyclin E peptide binding, activator screen | normalized activity (activation), % at 26.1 µM | 0.13% of 650,000 active | AID 1259310, 2017; in the data active = normalized activity above about 1.9%;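 note: purified mutant Fbw7 with reduced substrate affinity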
Target sequence (Q969H0 whole entry, looked up): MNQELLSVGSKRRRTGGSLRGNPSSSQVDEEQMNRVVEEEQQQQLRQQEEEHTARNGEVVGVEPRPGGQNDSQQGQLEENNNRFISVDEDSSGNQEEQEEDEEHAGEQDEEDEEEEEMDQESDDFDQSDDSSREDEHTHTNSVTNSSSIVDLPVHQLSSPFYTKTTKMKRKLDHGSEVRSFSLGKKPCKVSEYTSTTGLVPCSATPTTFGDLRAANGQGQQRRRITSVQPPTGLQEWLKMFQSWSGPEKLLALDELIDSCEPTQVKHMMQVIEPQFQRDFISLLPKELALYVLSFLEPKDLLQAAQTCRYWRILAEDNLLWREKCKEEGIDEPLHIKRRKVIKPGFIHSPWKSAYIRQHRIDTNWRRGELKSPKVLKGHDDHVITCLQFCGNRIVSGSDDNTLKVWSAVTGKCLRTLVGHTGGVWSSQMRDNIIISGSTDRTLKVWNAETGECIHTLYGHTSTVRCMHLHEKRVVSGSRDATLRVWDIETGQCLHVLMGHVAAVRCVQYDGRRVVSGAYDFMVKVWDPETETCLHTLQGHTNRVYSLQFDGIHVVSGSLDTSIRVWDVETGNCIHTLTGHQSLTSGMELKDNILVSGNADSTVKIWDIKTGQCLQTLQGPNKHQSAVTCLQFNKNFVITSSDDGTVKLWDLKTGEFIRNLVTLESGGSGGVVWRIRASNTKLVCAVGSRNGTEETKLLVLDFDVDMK
GPR151 confirm: GPR151 activators, triplicate retest, confirmation, cell-based, PathHunter beta-arrestin, luminescence; GPR151 PathHunter beta-arrestin cells, 90 min; % of EA-reagent control over plate median; activation, % at 11.2 µM; AID 1508609, 2020; shares compounds with GPR151 ag; 6,700 tested, under 10 active;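 active = mean percent activation across replicates above the confirmation screen cutoff of 4.91%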
GPR119 ag: GPR119 activators in beta-arrestin cells, counter-screen for GPR151 activator project, cell-based, PathHunter beta-arrestin, luminescence, triplicate | shares compounds with GPR151 ag | 0.3% of 6,700 active | AID 1508611, 2020 | 90 min; 0 = compound-well median, 100 = enzyme-acceptor control | activation, % at 11.2 µM;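 active = mean percent activation in the counterscreen above 29.09%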;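 note: counterscreen on off-target GPR119 to flag nonselective hits from the GPR151 activator screen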
Numbers stand for hits; - = inactive; . = not tested or not shown. This is a sample that favours compounds with a hit; in the whole collection about 3.5% have one here.

SMILES	MITF primary	GPR151 ag	TEAD-YAP inh	FBW7 act	GPR151 confirm	GPR119 ag
COc1c(/C=N/NC(=O)c2ccccc2O)sc2ccccc12	-	-	-	-	.	.
COc1ccc(N(C(C)C(=O)Nc2ccc(Br)c(C)c2)S(C)(=O)=O)cc1 (centres undefined)	-	-	-	-	.	.
CN(C)/C=C1\N=C(c2ccccc2F)OC1=O	-	6.9	-	-	-	-
CNC(=S)NCCCNc1nc2c(C)c(C)ccc2cc1C#N	-	-	-	-	.	.
COc1cccc(CNC(=O)c2ccc3nc(-c4ccc(C)cc4)c(-c4ccc(C)cc4)nc3c2)c1	-	-	-	-	.	.
C#CCOc1ccc(Cl)cc1C1C2=C(CC(C)(C)CC2=O)N(C)C2=C1C(=O)CC(C)(C)C2	-	5.1	-	-	-	-
O=C(CCl)N(CC1CCCO1)C1CCS(=O)(=O)C1 (centres undefined)	-	-	-	-	.	.
Cc1c(C(=O)CSc2ccc(F)cc2F)sc2ncnn12	-	5.9	-	-	-	-
O=C(CCCCCCN1C(=O)c2ccccc2C1=O)NN(c1ccccc1)c1ccccc1	-	6.2	-	-	-	-
COc1ccc(S(=O)(=O)N(C)CC(=O)Nc2ccc(S(N)(=O)=O)cc2)cc1	-	-	-	-	.	.
CCCC(=O)NC(c1ccc2c(c1)OCO2)c1cc([N+](=O)[O-])c2cccnc2c1O (centres undefined)	-	-	-	-	.	.
O=C(N/N=C/c1ccc(C(=O)O)cc1)C(=O)Nc1cccc(Br)c1	-	9.3	-	-	-	-
COc1ccc(CNC(=O)c2nnn(Cc3ccc(SC)cc3)c2N)cc1	-	-	-	-	.	.
CCOc1ccc(/C(O)=C2\C(=O)C(=O)N(c3nc(C)c(C(=O)OC)s3)C2c2ccc(C)cc2)cc1C (centres undefined)	-	5.0	-	-	-	-
COc1cccc(N2CC(C(=O)N3CCN(CCn4nc(C)cc4C)CC3)CC2=O)c1 (centres undefined)	-	8.1	-	-	-	-
CC(C)(C)OC(=O)N/N=C/c1ccc(Br)cc1	-	-	-	-	.	.
O=C(Nc1ccc2oc(=O)ccc2c1)c1ccc([N+](=O)[O-])cc1Cl	-	9.0	-	-	-	-
Cn1nnc2c(N3CCC4(CC3)OCCO4)nc(Cc3ccc(Cl)cc3Cl)nc21	-	6.8	-	-	-	-
CC(=O)N1CCc2cc(Br)cc(S(=O)(=O)NC3CCCc4ccccc43)c21 (centres undefined)	-	5.1	-	-	-	-
O=C(c1ccco1)N(Cc1ccccc1F)C1CCS(=O)(=O)C1 (centres undefined)	-	5.3	-	-	-	-
Cc1cc(C)cc(NS(=O)(=O)c2ccc(-c3cc(C)no3)cc2)c1	-	8.2	57.9	-	-	-
Cn1c(=O)n(C)c2cc(NS(=O)(=O)c3ccc(C(C)(C)C)cc3)ccc21	-	-	-	-	.	.
COc1cccc(CNC(=O)CCS(=O)(=O)c2ccc3c(c2)SCC(=O)N3)c1	-	11	-	-	-	-
CC(C)(C)c1csc(NC(=O)c2cc([N+](=O)[O-])ccc2Cl)n1	-	7.1	-	-	-	-
CCOC(=O)CNC(=O)CSc1ncnc2scc(-c3ccc(Cl)cc3)c12	-	-	-	-	.	.
SMILES	MITF primary	GPR151 ag	TEAD-YAP inh	FBW7 act	GPR151 confirm	GPR119 ag
CCOc1ccc2[nH]c(=O)c(CN(CCO)S(=O)(=O)c3ccccc3Cl)cc2c1	-	-	-	-	.	.
Cc1[nH]n(-c2ccccc2)c(=O)c1/C=N/NC(=O)COc1ccc2ccccc2c1	-	-	-	-	.	.
Cc1cc(C)c2cc(CN(CCO)Cc3nnnn3CC3CCCO3)c(=O)[nH]c2c1 (centres undefined)	-	-	-	-	.	.
CCOC(=O)c1ccc(NC(=O)COc2ccc(CC)cc2)cc1	-	4.9	-	-	-	-
COc1ccc2cc3c(N)c(C(=O)Nc4sc(C)c(C)c4C#N)sc3nc2c1	-	-	-	-	.	.
COc1ccc(-n2ncc3c(Nc4ccc(C)cc4C)ncnc32)cc1	-	-	-	-	.	.
COc1cc(S(=O)(=O)n2ccnc2)ccc1Br	-	5.7	-	-	-	-
CC1CCC2(CC1)NC(=O)N(CN1CCN(c3ccccc3)CC1)C2=O (centres undefined)	-	-	-	-	.	.
CC(C)N(C(=O)C[n+]1cccc(/C=N/O)c1)C(C)C	-	-	-	-	.	.
NC(=O)c1ccc(-c2ccc3c(-c4ccc(N5CCNCC5)cc4)[nH]nc3n2)cc1	-	5.9	-	-	-	-
CC(=O)COc1cc2c(C)cc(=O)oc2cc1Cl	-	5.6	-	-	-	-
CC(=O)Nc1ccc(NC(=O)C/C(C)=N/NC(=O)C(=O)NCCO)cc1	-	5.8	-	-	-	-
CCC(=O)Nc1ccc(NC(=O)CSc2nc3cccnc3n2-c2ccc(F)cc2)cc1	-	-	-	-	.	.
Cc1noc(/C=C/c2cccs2)c1S(=O)(=O)N1CCCC(C(=O)N2CCCCC2)C1 (centres undefined)	-	5.0	-	-	-	-
O=C(N/N=C/c1ccc(Cl)c([N+](=O)[O-])c1)c1cc(-c2ccccc2)n[nH]1	-	7.2	-	-	-	-
O=C(CN(c1ccccc1)S(=O)(=O)c1ccc(F)cc1)NCc1ccccn1	-	-	-	-	.	.
COc1ccc(C(=O)NC2CC2)cc1OC1CCN(Cc2ccc(F)cc2F)CC1	-	5.6	-	-	-	-
CCc1ccc(OCC(=O)Nc2ccc3nn(-c4ccc(Cl)cc4)nc3c2)cc1	-	-	-	-	.	.
c1cncc(CNc2nccn3c(-c4ccc(N5CCOCC5)cc4)cnc23)c1	-	-	-	-	.	.
O=C(Nc1nc2ncccc2cc1-c1ccccc1)c1ccccc1	-	-	-	-	.	.
Cn1c(=O)c2c(ncn2CC(=O)Nc2sc3c(c2C#N)CCCC3)n(C)c1=O	-	-	-	-	.	.
CCOC(=O)c1c(NC(=O)CSc2nnc(CNC(=O)c3cccc(F)c3)n2-c2ccc([N+](=O)[O-])cc2)sc2c1CCCCC2	-	5.5	-	-	-	-
O=C1C(CCCNC(=S)NC2CCCCC2)NC(=S)N1C1CCCCC1 (centres undefined)	-	9.8	-	-	-	-
Cc1cc(Br)ccc1N1C(=O)/C(=C/c2ccc(Br)cc2)C=C1c1ccccc1	-	-	-	-	.	.
O=C(Cn1ncc2ccccc2c1=O)NNC(=S)NC1CC2CCC1C2 (centres undefined)	-	10	-	-	-	-

From PubChem BioAssay
